In PubChem BioAssay (EPA / NIEHS) one finds outcome and AC50 data, which are given here for 19 molecules.

The nature of assay [1]: BSK_SAg_PBMCCytotoxicity: PBMC Cytotoxicity Assessment in the BioMAP Diversity Plus: SAg Assay (AID 2283093).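 For AC50: PBMC superantigen activated with SEB plus TSST-1 one hour after compound addition.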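 Note: PBMC viability measured as Alamar Blue reduction fluorescence at 546/580 nm; fitted both ways against DMSO so a hit may be loss or gain of signal.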 The following applies: primary human HUVEC with PBMC. The essentials:
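Compound added to 75,000 PBMC/well for 1 h; SEB and TSST-1 then added at 20 ng/mL final each; 90 h incubation; Alamar Blue 6 h; read 546/580 nm ex/em. Activity fitted bidirectionally relative to DMSO baseline.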

Read-out in assay [2]: Interleukin-8 (IL8), CXCL8 (gene 3576)
Nature of the assay: BSK_SAg_IL8: BioMAP Diversity Plus: SAg Assay for Interleukin-8 (IL8) Biomarker Activity (AID 2283094). The following applies: primary human HUVEC with PBMC; actives raise or lower the signal. An outline of the steps: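 ELISA read-out of IL-8 in a primary human vascular co-culture (umbilical vein endothelium plus PBMC), taken 24 h after compound addition. Values derive from bidirectional fits against DMSO negative controls.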

Assay [3] can be described thus: BSK_SAg_Proliferation: Cell Proliferation Assessment in the BioMAP Diversity Plus: SAg Assay (AID 2283095).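 Note: relative cell number as total protein by SRB absorbance in sub-confluent culture.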 Conditions: primary human HUVEC with PBMC. An outline of the steps: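 Cells (endothelium plus PBMC, human primary) were dosed with chemical, cultured 96 h, fixed in 10% TCA and stained with 0.1% SRB. Absorbance at 560 nm gave relative protein, fitted bidirectionally relative to DMSO.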

Assay [4] can be described thus: BSK_SAg_SRB: Viability Assessment in the BioMAP Diversity Plus: SAg Assay (AID 2283096).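 Note: cells read one day after compound addition; hits may be either gain or loss of signal compared with DMSO.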 The following applies: primary human HUVEC with PBMC. The essentials: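 Total protein by sulforhodamine B staining, 24 h after dosing, in HUVEC–PBMC co-culture; DMSO-referenced bidirectional fitting.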
Assay [5] addresses human CYP4F12, CYP4F12 (gene 66002) (UniProt Q9HCS2). As to the kind of experiment: NVS_ADME_hCYP4F12: NovaScreen (NVS) CYP450-related Enzyme Activity (ADME) Assay for human CYP4F12 (AID 2283111; active = hit-call score of the fitted dose curve at least 0.9, where 1 is the maximum). An outline of the steps:
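Cell-free fluorescence assay of recombinant human CYP4F12 activity on a specific substrate, read 0.5 h after dosing. Primary screen in duplicate at 10 uM, then concentration series for actives; loss of signal fitted against acetonitrile negative control.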

Assay [6] deals with human AMP-activated Protein Kinase, alpha 1 (AMPKa1), PRKAA1 (gene 5562) (UniProt Q13131). As to the kind of experiment: NVS_ENZ_hAMPKa1: NovaScreen (NVS) Enzymatic Assay for human AMP-activated Protein Kinase, alpha 1 (AMPKa1) (AID 2283130; active = hit-call score of the fitted dose curve at least 0.9, where 1 is the maximum). An outline of the steps: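 Recombinant human AMPKα1 activity was measured cell-free by fluorescent substrate conversion with electrophoretic mobility-shift separation, 1 h after dosing. Duplicate single-point screening was at 25 uM; actives (≥30% inhibition) were retested in concentration-response up to 50 uM.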
Chain of human AMP-activated Protein Kinase, alpha 1 (AMPKa1), PRKAA1 (gene 5562) (Q13131 whole entry, looked up): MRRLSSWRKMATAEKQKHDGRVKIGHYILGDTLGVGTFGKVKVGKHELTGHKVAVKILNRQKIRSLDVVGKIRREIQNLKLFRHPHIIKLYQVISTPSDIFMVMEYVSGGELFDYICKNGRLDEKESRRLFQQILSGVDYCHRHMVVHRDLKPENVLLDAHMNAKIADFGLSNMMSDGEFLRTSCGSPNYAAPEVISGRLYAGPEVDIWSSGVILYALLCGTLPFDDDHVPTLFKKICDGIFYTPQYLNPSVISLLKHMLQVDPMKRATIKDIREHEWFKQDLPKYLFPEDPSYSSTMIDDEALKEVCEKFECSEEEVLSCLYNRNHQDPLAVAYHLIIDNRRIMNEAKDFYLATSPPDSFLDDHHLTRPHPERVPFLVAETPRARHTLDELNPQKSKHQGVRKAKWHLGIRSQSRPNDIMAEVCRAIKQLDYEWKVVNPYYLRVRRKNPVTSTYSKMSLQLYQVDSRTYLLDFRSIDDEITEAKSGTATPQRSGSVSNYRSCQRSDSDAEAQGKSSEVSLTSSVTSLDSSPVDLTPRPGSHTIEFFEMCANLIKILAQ

The target of assay [7] is human CYP19A1, CYP19A1 (gene 1588) (UniProt P11511). Nature of the assay: NVS_ADME_hCYP19A1: NovaScreen (NVS) CYP450-related Enzyme Activity (ADME) Assay for human CYP19A1 (AID 2283098; active = hit-call score of the fitted dose curve at least 0.9, where 1 is the maximum;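 for AC50: potency for inhibitors seen as loss of fluorescent enzyme signal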). The essentials:
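Biochem, cell-free; recombinant enzyme + specific substrate; fluorescence intensity at 0.5 h post-dose; 10 uM duplicate primary, conc. series for actives; acetonitrile = negative control/baseline; positive and negative controls on every plate.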

Assay [8] has as its target human CYP2D6, CYP2D6 (gene 1565) (UniProt P10635). As to the kind of experiment: NVS_ADME_hCYP2D6: NovaScreen (NVS) CYP450-related Enzyme Activity (ADME) Assay for human CYP2D6 (AID 2283107; active = hit-call score of the fitted dose curve at least 0.9, where 1 is the maximum). The essentials: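 Biochemical fluorescence assay, insect-cell-derived enzyme. Read at 1 h; inhibition taken from loss of signal against acetonitrile. Screened at 10 uM in duplicate, with concentration series for actives.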

For assay [9], the target named is Cytochrome P450 2C19 (Homo sapiens) (UniProt P33261). Nature of the assay: NVS_ADME_hCYP2C19: NovaScreen (NVS) CYP450-related Enzyme Activity (ADME) Assay for human CYP2C19 (AID 2283113; active = hit-call score of the fitted dose curve at least 0.9, where 1 is the maximum;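 note: potency for inhibition seen as loss of fluorescent signal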). An outline of the steps: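 Biochemical CYP2C19 inhibition screen: insect-cell recombinant protein plus fluorescent substrate, 1 h, fluorescence intensity. Acetonitrile defined baseline activity. Single 10 uM concentration in duplicate, with concentration-response follow-up for actives.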

Assay [10] concerns the target human CYP2B6, CYP2B6 (gene 1555) (UniProt P20813). Nature of the assay: NVS_ADME_hCYP2B6: NovaScreen (NVS) CYP450-related Enzyme Activity (ADME) Assay for human CYP2B6 (AID 2283101; active = hit-call score of the fitted dose curve at least 0.9, where 1 is the maximum). An outline of the steps: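 Fluorescence-based enzyme activity of recombinant human CYP2B6, measured 1 h post-dose against acetonitrile vehicle baseline. Screened at a single concentration of 10 uM in duplicate before concentration-response follow-up.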

The target in assay [11] is rat CYP2A2, Cyp2a2 (gene 24895) (UniProt P15149). Nature of the assay: NVS_ADME_rCYP2A2: NovaScreen (NVS) CYP450-related Enzyme Activity (ADME) Assay for rat CYP2A2 (AID 2283116; active = hit-call score of the fitted dose curve at least 0.9, where 1 is the maximum). An outline of the steps:
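Cell-free recombinant rat CYP2A2 activity with fluorogenic substrate, fluorescence read 0.2 h after dosing. Chemicals screened at 10 uM in duplicate, hits then run in concentration-response up to 20 uM; signal loss versus acetonitrile baseline.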

In assay [12] the target is human CYP1A2, CYP1A2 (gene 1544) (UniProt P05177). Nature of the assay: NVS_ADME_hCYP1A2: NovaScreen (NVS) CYP450-related Enzyme Activity (ADME) Assay for human CYP1A2 (AID 2283102; active = hit-call score of the fitted dose curve at least 0.9, where 1 is the maximum). The essentials: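 Inhibition scored as decrease in fluorescent product versus acetonitrile negative control. Enzyme: insect-cell recombinant human CYP1A2, substrate-specific, cell-free. Reading at 0.5 h; 10 uM duplicate initial screen with positive and negative controls on every plate.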
Chain of human CYP1A2, CYP1A2 (gene 1544) (P05177 whole entry, looked up): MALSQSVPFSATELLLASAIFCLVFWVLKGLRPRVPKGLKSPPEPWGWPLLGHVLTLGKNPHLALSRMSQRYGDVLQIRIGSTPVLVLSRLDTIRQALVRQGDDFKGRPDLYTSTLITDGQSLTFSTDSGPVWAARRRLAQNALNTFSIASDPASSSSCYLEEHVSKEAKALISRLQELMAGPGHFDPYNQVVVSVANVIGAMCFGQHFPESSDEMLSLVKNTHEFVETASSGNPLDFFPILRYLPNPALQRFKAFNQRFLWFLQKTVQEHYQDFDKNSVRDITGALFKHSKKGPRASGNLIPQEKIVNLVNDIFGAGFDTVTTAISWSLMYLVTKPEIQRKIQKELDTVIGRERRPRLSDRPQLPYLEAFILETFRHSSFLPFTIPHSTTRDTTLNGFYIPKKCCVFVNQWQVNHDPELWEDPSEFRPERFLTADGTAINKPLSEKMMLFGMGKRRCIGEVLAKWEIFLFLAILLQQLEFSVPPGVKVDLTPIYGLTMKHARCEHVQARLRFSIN

For assay [13], the target named is rat CYP2A1, Cyp2a1 (gene 24894) (UniProt P11711). Nature of the assay: NVS_ADME_rCYP2A1: NovaScreen (NVS) CYP450-related Enzyme Activity (ADME) Assay for rat CYP2A1 (AID 2283114). An outline of the steps:
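Recombinant rat CYP2A1, cell-free, fluorogenic substrate turnover read by fluorescence intensity 0.75 h after dosing. Primary screen at 10 uM in duplicate; actives rerun as concentration-response up to 20 uM; loss of signal versus acetonitrile control.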

A further assay relates to rat CYP3A1, gene 25642. As to the kind of experiment: NVS_ADME_rCYP3A1: NovaScreen (NVS) CYP450-related Enzyme Activity (ADME) Assay for rat CYP3A1 (AID 2283126; active = hit-call score of the fitted dose curve at least 0.9, where 1 is the maximum). An outline of the steps:
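Cell-free recombinant CYP assay with fluorescent substrate, read 0.5 h after dosing. Screened at 10 uM in duplicate, hits at up to 20 uM in concentration-response; loss of signal versus acetonitrile baseline.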

The target of assay [14] is human CYP2C9, CYP2C9 (gene 1559) (UniProt P11712). As to the kind of experiment: NVS_ADME_hCYP2C9: NovaScreen (NVS) CYP450-related Enzyme Activity (ADME) Assay for human CYP2C9 (AID 2283108; active = hit-call score of the fitted dose curve at least 0.9, where 1 is the maximum). The essentials: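 Fluorescence readout of CYP2C9 activity (SF9-expressed human enzyme) at 0.75 h. The primary screen used 10 uM in duplicate, with concentration-response follow-up for actives; acetonitrile was the negative control.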
Chain of human CYP2C9, CYP2C9 (gene 1559) (P11712 whole entry, looked up): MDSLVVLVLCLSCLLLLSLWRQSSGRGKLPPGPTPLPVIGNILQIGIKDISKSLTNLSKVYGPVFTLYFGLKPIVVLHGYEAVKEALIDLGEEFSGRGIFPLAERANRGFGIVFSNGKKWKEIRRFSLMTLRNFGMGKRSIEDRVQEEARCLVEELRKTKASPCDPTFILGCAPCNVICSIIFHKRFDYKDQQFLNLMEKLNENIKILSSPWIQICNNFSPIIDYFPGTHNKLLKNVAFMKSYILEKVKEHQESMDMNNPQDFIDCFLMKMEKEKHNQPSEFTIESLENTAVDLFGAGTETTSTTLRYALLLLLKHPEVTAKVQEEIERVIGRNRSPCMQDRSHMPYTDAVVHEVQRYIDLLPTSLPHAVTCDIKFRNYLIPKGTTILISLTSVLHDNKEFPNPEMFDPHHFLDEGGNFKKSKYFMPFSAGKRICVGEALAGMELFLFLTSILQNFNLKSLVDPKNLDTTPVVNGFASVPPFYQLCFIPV

SMILES strings stand for the structures. Records with an inconclusive call do not appear. Activity calls are given as the source filed them. Rule for the calls, unless noted: active = hit-call score of the fitted dose curve at least 0.9, where 1 is the maximum; inactive = score below 0.9.

The term AC50 denotes the concentration at which the activity in the assay is half-maximal.

Chain of human CYP2D6, CYP2D6 (gene 1565) (P10635 whole entry, looked up): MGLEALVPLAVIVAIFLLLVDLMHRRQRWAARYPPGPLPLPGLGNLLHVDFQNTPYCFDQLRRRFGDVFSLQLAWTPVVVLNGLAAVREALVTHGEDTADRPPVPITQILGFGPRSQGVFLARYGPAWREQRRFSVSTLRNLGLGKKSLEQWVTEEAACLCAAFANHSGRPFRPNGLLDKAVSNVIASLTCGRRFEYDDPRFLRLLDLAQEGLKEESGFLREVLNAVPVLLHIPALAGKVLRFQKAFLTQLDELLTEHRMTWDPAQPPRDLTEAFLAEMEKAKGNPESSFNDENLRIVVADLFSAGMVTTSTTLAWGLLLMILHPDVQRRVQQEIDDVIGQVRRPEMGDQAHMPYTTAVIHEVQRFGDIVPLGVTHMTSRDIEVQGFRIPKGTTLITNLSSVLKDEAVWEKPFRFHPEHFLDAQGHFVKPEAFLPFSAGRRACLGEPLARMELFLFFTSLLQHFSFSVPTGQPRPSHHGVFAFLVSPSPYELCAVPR
Chain of human CYP19A1, CYP19A1 (gene 1588) (P11511 whole entry, looked up): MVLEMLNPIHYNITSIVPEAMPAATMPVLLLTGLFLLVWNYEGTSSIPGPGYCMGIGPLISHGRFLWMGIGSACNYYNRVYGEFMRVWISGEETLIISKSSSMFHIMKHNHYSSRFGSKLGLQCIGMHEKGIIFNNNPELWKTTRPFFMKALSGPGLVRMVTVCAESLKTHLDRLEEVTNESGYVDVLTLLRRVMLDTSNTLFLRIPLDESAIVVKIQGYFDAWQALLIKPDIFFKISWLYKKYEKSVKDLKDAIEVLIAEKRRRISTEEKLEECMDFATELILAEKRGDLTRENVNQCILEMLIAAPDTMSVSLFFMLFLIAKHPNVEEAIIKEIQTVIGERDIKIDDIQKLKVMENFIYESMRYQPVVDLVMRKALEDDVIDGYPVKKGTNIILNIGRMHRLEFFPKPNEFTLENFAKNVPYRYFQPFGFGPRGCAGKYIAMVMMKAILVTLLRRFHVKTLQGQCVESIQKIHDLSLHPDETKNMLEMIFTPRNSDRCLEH
Chain of human CYP4F12, CYP4F12 (gene 66002) (Q9HCS2 whole entry, looked up): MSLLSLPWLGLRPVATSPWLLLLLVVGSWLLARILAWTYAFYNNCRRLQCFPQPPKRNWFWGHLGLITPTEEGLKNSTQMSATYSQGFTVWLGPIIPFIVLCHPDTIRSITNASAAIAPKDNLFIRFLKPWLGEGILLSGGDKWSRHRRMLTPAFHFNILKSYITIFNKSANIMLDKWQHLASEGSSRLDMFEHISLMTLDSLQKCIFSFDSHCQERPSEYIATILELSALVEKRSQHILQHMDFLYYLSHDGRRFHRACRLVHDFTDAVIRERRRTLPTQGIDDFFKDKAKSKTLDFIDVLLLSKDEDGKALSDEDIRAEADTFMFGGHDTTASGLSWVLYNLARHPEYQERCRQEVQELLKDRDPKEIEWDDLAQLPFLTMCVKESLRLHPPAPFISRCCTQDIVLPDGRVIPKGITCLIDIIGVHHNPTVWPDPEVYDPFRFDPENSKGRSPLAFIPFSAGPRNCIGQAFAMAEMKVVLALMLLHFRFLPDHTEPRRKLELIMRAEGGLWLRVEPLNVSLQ
Chain of rat CYP2A1, Cyp2a1 (gene 24894) (P11711 whole entry, looked up): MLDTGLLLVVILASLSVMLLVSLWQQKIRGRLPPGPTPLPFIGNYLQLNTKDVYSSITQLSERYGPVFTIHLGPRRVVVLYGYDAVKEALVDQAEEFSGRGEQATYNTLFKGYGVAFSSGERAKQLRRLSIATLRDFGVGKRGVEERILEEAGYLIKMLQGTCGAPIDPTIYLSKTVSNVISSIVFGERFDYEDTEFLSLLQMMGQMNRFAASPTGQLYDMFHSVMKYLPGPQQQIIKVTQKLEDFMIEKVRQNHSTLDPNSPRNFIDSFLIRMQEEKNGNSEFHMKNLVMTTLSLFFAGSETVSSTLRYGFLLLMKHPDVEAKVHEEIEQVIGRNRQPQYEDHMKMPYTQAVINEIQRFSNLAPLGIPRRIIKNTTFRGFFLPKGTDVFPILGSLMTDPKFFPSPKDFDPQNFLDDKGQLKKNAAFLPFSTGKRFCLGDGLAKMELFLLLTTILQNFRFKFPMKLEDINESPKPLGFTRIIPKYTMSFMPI
Chain of rat CYP2A2, Cyp2a2 (gene 24895) (P15149 whole entry, looked up): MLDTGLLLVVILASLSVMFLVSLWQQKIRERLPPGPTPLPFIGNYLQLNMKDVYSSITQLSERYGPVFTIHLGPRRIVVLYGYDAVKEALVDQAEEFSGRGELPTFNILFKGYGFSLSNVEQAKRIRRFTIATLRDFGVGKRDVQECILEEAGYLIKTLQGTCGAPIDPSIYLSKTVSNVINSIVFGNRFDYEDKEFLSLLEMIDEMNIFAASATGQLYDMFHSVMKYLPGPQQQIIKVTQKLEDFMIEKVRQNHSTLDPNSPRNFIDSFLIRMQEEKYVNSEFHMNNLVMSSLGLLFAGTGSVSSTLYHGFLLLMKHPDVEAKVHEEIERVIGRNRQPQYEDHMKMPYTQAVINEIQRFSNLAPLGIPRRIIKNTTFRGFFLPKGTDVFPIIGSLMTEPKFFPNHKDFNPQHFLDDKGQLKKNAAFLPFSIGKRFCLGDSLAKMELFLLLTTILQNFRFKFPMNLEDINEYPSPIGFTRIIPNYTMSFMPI
Chain of human CYP2B6, CYP2B6 (gene 1555) (P20813 whole entry, looked up): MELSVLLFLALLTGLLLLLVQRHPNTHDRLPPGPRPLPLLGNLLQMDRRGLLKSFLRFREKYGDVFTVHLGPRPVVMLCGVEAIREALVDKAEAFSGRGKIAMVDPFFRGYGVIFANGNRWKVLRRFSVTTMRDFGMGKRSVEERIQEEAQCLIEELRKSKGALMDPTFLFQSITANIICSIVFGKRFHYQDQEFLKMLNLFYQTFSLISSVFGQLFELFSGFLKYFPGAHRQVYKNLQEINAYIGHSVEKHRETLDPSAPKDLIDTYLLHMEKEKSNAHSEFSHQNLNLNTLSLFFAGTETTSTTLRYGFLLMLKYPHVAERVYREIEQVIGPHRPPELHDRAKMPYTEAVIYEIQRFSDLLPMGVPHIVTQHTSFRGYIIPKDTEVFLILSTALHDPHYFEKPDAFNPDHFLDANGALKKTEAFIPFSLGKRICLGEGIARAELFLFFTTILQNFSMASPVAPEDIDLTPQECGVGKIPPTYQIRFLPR

Take `Oc1cc(Cl)c(Cl)cc1Cl`: the result in assay [1] was inactive. Further, the AC50 is 31.1 µM (active) in [2], 30.6 µM (active) in assay [3], 27.6 µM (active) in [4] and 0.605 µM (active) in assay [5].
On to `CC(C)O.CC(C)O.OCCN(CCO)CCO.OCCN(CCO)CCO.[Ti]`, for which the outcome in assay [1], in assay [2] and in assay [3] was inactive. Further, the AC50 in assay [6] was 1.5 µM (active).
For `CC(C)=CC1C(C(=O)OCc2cccc(Oc3ccccc3)c2)C1(C)C` (stereo unspecified), the outcome in assay [1] and in assay [2] was inactive. Besides, the AC50 is 26.3 µM (active) in assay [3] and 24.9 µM (active) in [4].
With `O=C(N[C@H]1CN2CCC1CC2)c1ccc2c(c1)OCCO2`, the result in assay [1], in [2], in [3] and in assay [6] was inactive.
As to `O=c1nc(O)n(Cl)c(=O)n1Cl`, the result in assay [7] was inactive.
As for `Nc1ccc(N)cc1`, the outcome in assay [1], in [2], in assay [3], in assay [4] and in assay [8] was inactive.
On to `Oc1c(Cl)cc(Cl)cc1Cl`, for which the result in [2] and in assay [3] was inactive.
`O=C(O)C1(c2ccc3c(c2)OC[C@H](Cc2ccc(-c4ccccc4)cc2)[C@H]3O)CCCC1`: the outcome in [1] and in assay [6] was inactive. Besides, the AC50 in assay [2] was 24.6 µM (active); in assay [3], 16.7 µM (active).
Turning to `CCOP(=O)(OCC)OC(=CCl)c1ccc(Cl)cc1Cl`, the result in assay [1], in [2] and in assay [3] was inactive. In [9], the AC50 was 1.45 µM (active).
Take `CCOP(=S)(OCC)SCS(=O)(=O)C(C)(C)C`: the result in assay [1], in assay [2], in [3] and in assay [4] was inactive.
Regarding `N#Cc1cccnc1`, the outcome in assay [1], in [2], in assay [3], in [4] and in assay [6] was inactive.
Consider `N#CCCC(Br)(C#N)CBr` (stereo unspecified), for which the AC50 in assay [1] is 2.52 µM (active); in assay [2], 20 µM (active); in [3], 1.12 µM (active); in [8], 3.08 µM (active).
In the case of `CC(C)(C)c1ccccc1O`, the outcome in [1], in assay [2], in assay [3], in assay [4] and in [10] was inactive.
`O=C(O)COc1ccc(Cl)cc1`: the outcome in assay [11] was inactive.
Turning to `CCOC(=O)C(SP(=S)(OC)OC)c1ccccc1` (stereo unspecified), the result in assay [1], in assay [2] and in assay [4] was inactive. In addition, the values for the AC50 in [3] and in [9] were 35.3 µM (active) and 5 µM (active), respectively.
For `CC(C=O)Cc1ccc2c(c1)OCO2` (stereo unspecified), the result in [1], in [2], in [3] and in [4] was inactive. Further, in assay [9], the AC50 was 5 µM (active).
With `O=C1c2ccccc2C(=O)C1C(=O)C(c1ccccc1)c1ccc(Cl)cc1` (stereo unspecified), in [7], the AC50 is 5.08 µM (active).
For `COC(=O)Nc1cccc(OC(=O)Nc2cccc(C)c2)c1`, the result in assay [12] was inactive. In addition, the AC50 is 3.46 µM (active) in [13] and 11.4 µM (active) in the assay on rat CYP3A1, gene 25642.
With `Oc1ccc(Cc2ccc(O)cc2)cc1`, the result in [1], in [2], in [3] and in [4] was inactive. For the same molecule, the AC50 in assay [14] is 0.321 µM (active).
